The values that follow come from PubChem BioAssay (NCATS).

Records with an inconclusive call do not appear. Active and inactive are the calls of the source. Unless noted, the call rests on the fitted dose curve; in most records, active means well fitted curve in the direction sought with a large enough effect; inconclusive means small, poorly fitted or top-dose-only effect, or another doubt; inactive means no such curve, though single readings can be large; an effect the other way counts as inactive or inconclusive.

Experiment [1] can be described thus: qHTS drug screen for cell cycle checkpoint inhibitors in PARPi-resistant BRCA-mutant ovarian cancer cell lines. (AID 1963452; calls by dose curve). To be noted: PEO1/OlaR viability, CellTiter-Glo luminescence, 96 h, stronger effect = lower value. In short, it runs like this: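 PEO1, PEO4 and PEO1/OlaR ovarian cancer cells, 600 per well, exposed 96 h at 37C to a dilution series. Viability read by CellTiter-Glo luminescence, normalized to DMSO and empty wells; activity summarized as Z-AUC.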

For experiment [2], the system named is 7G8. The experiment can be described thus: qHTS profiling for inhibitors of Plasmodium falciparum proliferation (AID 504749). Further: nearly all actives have a fitted effect of over 60% in size. Further: potency means the concentration at half of the fitted maximal effect.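 On activity, negative = inhibition: 0% = DMSO vehicle and full inhibition = artemisinin control.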 Conditions: P. falciparum in erythrocytes, SYBR Green DNA, 72 h; series mostly up to 28.7 µM. In short, it runs like this: (§1)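 Infected RBCs, 0.3% parasitemia/2.5% Hct final; cpd 72 h, 37 C, 5% CO2; lysis buffer with saponin/triton/SYBR Green I, o/n RT dark; FI 485/535; norm. to artemisinin (0.29 uM) and DMSO.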

Assay in experiment [3]: as above
Conditions: P. falciparum in erythrocytes, SYBR Green DNA, 72 h. In short, it runs like this: as §1

Experiment [4] concerns 3D7. Described as above. To be noted: P. falciparum in erythrocytes, SYBR Green DNA, 72 h; series mostly up to 28.7 µM. In short, it runs like this:
as §1

Experiment [5] deals with AA1029. The description is as above. Conditions: P. falciparum in erythrocytes, SYBR Green DNA, 72 h; series mostly up to 28.7 µM. In short, it runs like this:
as §1

Experiment [6] relates to AS120. The description is as above. To be noted: P. falciparum in erythrocytes, SYBR Green DNA, 72 h; series mostly up to 28.7 µM. In short, it runs like this:
as §1

Experiment [7] relates to ATS189. The description is as above. Conditions: P. falciparum in erythrocytes, SYBR Green DNA, 72 h; series mostly up to 28.7 µM. In short, it runs like this: as §1
Experiment [8] can be described thus: qHTS for identification of novel therapeutic agents for treatment of microphthalmiaassociated transcription factor (MiT) renal cell carcinoma (RCC) (AID 1963991).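 Further: curves scaled with 100% = DMSO viability and 0% = empty wells.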 To be noted: CellTiter-Glo, 48 h, stronger effect = lower value. In short, it runs like this:
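UOK109/UOK124/UOK145 (TFE3 fusions, three partners); 500 cells/well; MIPE v4.0, 1912 cpds, 11 conc.; 48 h, 37 C; CellTiter-Glo, 15 min RT; lum. Norm.: DMSO 100%, empty 0%.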
In general terms: qHTS replaces the single test concentration by a dilution series.

In experiment [9] the target is Nuclear receptor subfamily 1 group I member 2 (Homo sapiens) (UniProt O75469). The experiment can be described thus: Dual reporter qHTS for antagonist of Pregnane X Receptor (hPXR) against the NCATS DSHEA and TCM libraries: Luminescence Readout (AID 1920060).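 Further: HepG2 cells carrying hPXR luciferase reporter stimulated with rifampicin at 2 µM; 0% is about no effect.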 Conditions: hPXR dual reporter cells, luciferase luminescence, antagonist mode; series mostly up to 40 µM. In short, it runs like this:
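HepG2 hPXR-Luc, 2000 cells/well, charcoal-stripped FBS medium; 5 h attach; RIF 2 uM final; 24 h 37C/5% CO2; CellTiter-Fluor 1 h, fluor 405/540; ONE-Glo 30 min RT, lum.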

A short description of experiment [10]: Dual reporter qHTS for antagonist of Pregnane X Receptor (hPXR) against the NCATS DSHEA and TCM libraries: Fluorescence Readout (AID 1920061). Further: 0% is about no effect. Conditions: PXR dual reporter cells, antagonist mode; series mostly up to 40 µM. The source says:
Assay Development and Screening Technology Laboratory (ADST)
National Center for Advancing Translational Sciences (NCATS), Rockville, MD
National Institute of Health (NIH), Bethesda, Maryland
Dietary Supplements and Natural Products have minor oversight of their safety and efficacy. We assembled a collection of Dietary Supplements and Natural Products (DSNP) as well as Traditional Chinese Medicinal (TCM) Plant extracts, which were screened against an in vitro panel of assays, including a liver cytochrome p450 enzyme panel, CAR/PXR signaling pathways, and P-gp transporter assays, to assess their activity. This pipeline facilitated the interrogation of Natural Product-Drug Interaction (NaPDI) through prominent metabolizing pathways. In addition, we compared the activity profiles of the DSNP/TCM substances with those of an approved drug collection. […] Overall, we highlight four significant bioactivity profiles (measured by p-values) as examples of this prediction. […] To profile potential P-gp activity, a differential cell viability was measured against two cell lines: a parental KB-3-1 human cervical adenocarcinoma cell line and the drug-resistant subline KB-8-5-11 that overexpresses P-gp. […]
8; Read; Fluorescence; ViewLux plate reader. […]
11; Read; Luminescence; ViewLux plate reader. […]

Setting [11] is: measured here: PEO1 parental Z-AUC.
[12] abbreviates: at 28.7 µM (top of the series), parasite line A.
[13] abbreviates: at 28.7 µM (top of the series), parasite line B.

Sequence of Nuclear receptor subfamily 1 group I member 2 (Homo sapiens) (O75469 whole entry, looked up): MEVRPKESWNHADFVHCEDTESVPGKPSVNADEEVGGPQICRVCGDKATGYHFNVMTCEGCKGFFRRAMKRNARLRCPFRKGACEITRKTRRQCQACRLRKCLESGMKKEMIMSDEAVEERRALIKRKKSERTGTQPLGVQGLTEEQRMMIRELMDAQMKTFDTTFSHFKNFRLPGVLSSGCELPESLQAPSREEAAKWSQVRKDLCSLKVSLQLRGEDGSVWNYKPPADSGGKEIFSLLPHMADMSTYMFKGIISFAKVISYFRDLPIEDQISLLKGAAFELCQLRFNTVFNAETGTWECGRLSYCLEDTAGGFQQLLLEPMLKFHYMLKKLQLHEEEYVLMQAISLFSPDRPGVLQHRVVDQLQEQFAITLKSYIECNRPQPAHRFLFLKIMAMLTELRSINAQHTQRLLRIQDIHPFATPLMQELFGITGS

Turning to `N[C@@H](Cc1ccc(N(CCCl)CCCl)cc1)C(=O)O`, the Z-AUC in experiment [1] is -0.14 (inactive); in experiment [1] (setting [11]) it was -0.257; in experiment [1] (measured here: PEO4 Z-AUC) it was -0.0487. Further, the Potency in experiment [2] is 11.2 µM (active).

Turning to `O=C(O)C(=O)c1cn(Cc2ccccc2)c2ccc(-c3ccc(OC(F)(F)F)cc3)cc12`, the Z-AUC was -0.0319 (inactive) in [1], 0.702 in experiment [1] (setting [11]) and 0.863 in experiment [1] (measured here: PEO4 Z-AUC).

`CN(C)CCN(C)CCc1ccc(Cl)c(Cl)c1`: the results for the Z-AUC in [1], in experiment [1] (setting [11]) and in [1] (measured here: PEO4 Z-AUC) were 1.45 (inactive), 1.36 and 1.58, respectively.

Regarding `CC(C)CC(N(C)C)C1(c2ccc(Cl)cc2)CCC1` (stereo unspecified), the Z-AUC in experiment [1] is 0.505 (inactive); in experiment [1] (setting [11]), 0.684; in experiment [1] (measured here: PEO4 Z-AUC) it was 0.647. Further, the activity, negative = inhibition was 6.97% (inactive) in experiment [3] (setting [12]) and 4.99% (inactive) in [3] (setting [13]). Further, the Potency entry in experiment [4], in experiment [2], in experiment [5], in experiment [6] and in experiment [7] was “inactive” in each case.

`Fc1ccc(C(OCCN2CCN(CCCc3ccccc3)CC2)c2ccc(F)cc2)cc1`: the results for the Z-AUC in experiment [1], in experiment [1] (setting [11]) and in experiment [1] (measured here: PEO4 Z-AUC) were 0.198 (inactive), -0.0312 and -0.0118, respectively. Besides, the Potency in experiment [3] (parasite line A) is 8.91 µM (active); in experiment [3] (parasite line B) it was 11.2 µM (active); in [4], 8.91 µM (active); in experiment [2] it was 3.55 µM (active); in experiment [5], 7.08 µM (active); in [6], 4.47 µM (active). The Potency in experiment [7] was 8.91 µM (active).

In the case of `COc1ccc(C(=O)c2c(C)n(CCN3CCOCC3)c3ccccc23)cc1`, the Z-AUC in [1] was 0.0561 (inactive); in [1] (setting [11]), -0.45; in experiment [1] (measured here: PEO4 Z-AUC), -1.01. For the same compound, the z-score is 0.603 in [8] (TFE3-RCC UOK109 viability, measured here: UOK109 Z-AUC); 0.604 in experiment [8] (TFE3-RCC viability, measured here: UOK124 Z-AUC); 0.655 in experiment [8] (TFE3-RCC viability, measured here: UOK145 Z-AUC). For the same compound, the activity, negative = inhibition in [3] (setting [12]) is -0.832% (inactive); in experiment [3] (setting [13]), 8.06% (inactive). Moreover, the Potency entry in [4], in experiment [5], in experiment [6] and in [7] was “inactive” in each case. Also, the Potency in [2] was 12.6 µM (active).

For the compound `C[C@]12CCC(=O)C(O)=C1CC[C@@H]1[C@@H]2CC[C@]2(C)C(=O)CC[C@@H]12`, the figures for the Z-AUC in experiment [1], in experiment [1] (setting [11]) and in [1] (measured here: PEO4 Z-AUC) were 0.873 (inactive), 1.02 and 1.06, respectively.

Regarding `N[C@@H]1C[C@H]1c1ccccc1`, the Z-AUC was 0.628 (inactive) in [1], 1.13 in experiment [1] (setting [11]) and 0.895 in experiment [1] (measured here: PEO4 Z-AUC).

In the case of `NN=C(N)N`, the Z-AUC in experiment [1] is 0.673 (inactive); in experiment [1] (setting [11]), 0.529; in [1] (measured here: PEO4 Z-AUC), 0.584. In addition, the results for the activity, negative = inhibition in [3] (setting [12]) and in experiment [3] (setting [13]) were -1.43% (inactive) and 11.2% (inactive), respectively. The Potency entry in experiment [4], in [2], in experiment [5], in [6] and in [7] was “inactive” each time.

In the case of `O=P1(NCCCl)OCCCN1CCCl` (stereo unspecified), the Z-AUC is 0.293 (inactive) in experiment [1], -0.297 in [1] (setting [11]) and -0.293 in experiment [1] (measured here: PEO4 Z-AUC). For the same compound, the activity, negative = inhibition in experiment [3] (at 12.8 µM (top of the series), parasite line A) is -2.67% (inactive); in experiment [3] (at 12.8 µM (top of the series), parasite line B), 0.405% (inactive). For the same compound, the Potency result in experiment [4], in experiment [2], in [5], in [6] and in [7] was “inactive” in each case.

Regarding `CC(C)=CCOc1c2occc2cc2ccc(=O)oc12`, the outcome in experiment [9] and in experiment [10] was inactive.
